According to PubChem BioAssay AID977607 (Broad Institute, 2014):
Out of some 1,500 compounds screened, about 460 (31%) were called active. About 1% were inconclusive and are not listed.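 How the source made its calls: active means curve reaches 40% activation over neutral controls at an AC40 no higher than the top valid tested concentration; inconclusive means no clear call, values can overlap the other calls; inactive means signal moving opposite to the expected increase, and the rest.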 These entries were drawn from the full list. Measured potencies and affinities stand elsewhere.

test: GLuc-reported insulin release enhancers, glucose-stimulated beta cells – cell-based, INS-1E, Gaussia luciferase, luminescence, cherry-pick, set 2, dose response (AID 977607); conditions: INS-1E GLuc insulin secretion reporter, 2-3 h, stronger effect = higher value; at 35 µM, 100% = signal doubled over neutral wells unless noted;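 further: 0% = median of the plate neutral control wells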

Max activation, inactive:
CN(Cc1ccccc1)C(=S)NC(=O)c1ccc(-c2ccccc2)cc1 -29.1% [at 3.8 µM, 100% = signal doubled over neutral wells]
COc1cc(NC(=O)c2c(-c3ccccc3Cl)noc2C)c2ncccc2c1 -28.8% [at 11 µM, 100% = signal doubled over neutral wells]
Cc1cccnc1NC(=O)c1ccc(S(=O)(=O)N2CCCCC2)cc1 -21.1% [at 3.8 µM, 100% = signal doubled over neutral wells]
CC1CC(C)CN(CC(O)COCc2ccccc2F)C1 (stereo not given) -21.2% [at 0.0016 µM, 100% = signal doubled over neutral wells]
COc1ccc(OC)c(N(CC(=O)NN=C2CCN(C)CC2)S(=O)(=O)c2ccccc2)c1 -25.4% [at 0.135 µM, 100% = signal doubled over neutral wells]
CC(NC(=O)C1CCCN1S(=O)(=O)c1ccc2c(c1)n(C)c(=O)c(=O)n2C)c1ccccc1 (stereo not given) -14.2% [at 0.015 µM, 100% = signal doubled over neutral wells]
c1cc2c(cc1CN1CCN(C3CCCCCC3)CC1)OCO2 -12.6% [at 0.135 µM, 100% = signal doubled over neutral wells]
Cc1cc(S(=O)(=O)NCc2cccnc2)ccc1F -23% [at 3.8 µM, 100% = signal doubled over neutral wells]
COC(=O)c1sc2ccccc2c1NC(=O)c1cccs1 -14.7% [at 0.046 µM, 100% = signal doubled over neutral wells]
O=C(Nc1nonc1NC(=O)c1cccs1)c1cccs1 -48.2%
Cc1cc(C)nc(NC(=O)c2ccc(Cl)cc2Cl)n1 -21.7% [at 0.135 µM, 100% = signal doubled over neutral wells]
Cc1ccc(NC(=O)c2cccs2)cc1NC(=O)c1ccccc1Cl 18.8% [at 1.2 µM, 100% = signal doubled over neutral wells]
CCCCNC(=O)c1ccccc1NC(=O)C1=C(C)OCCS1 -8.81% [at 0.005 µM, 100% = signal doubled over neutral wells]
CCOC(=O)c1nc(NCc2cccnc2)c2ccccc2n1 -21% [at 1.2 µM, 100% = signal doubled over neutral wells]
O=C(O)CCCC(=O)N1CCN(c2nc(-c3ccccc3)c3ccccc3n2)CC1 16.9% [at 0.42 µM, 100% = signal doubled over neutral wells]
CS(=O)(=O)N1CCN(c2ccccc2NC(=O)c2ccco2)CC1 22.3%
O=C(Nc1ccccc1N1CCOCC1)C1=NN(c2ccccc2)C(=O)CC1 16.2%
CC1(C(=O)NCC2CCCCC2)CCN1CCc1ccccc1 (stereo not given) -18.8% [at 0.0016 µM, 100% = signal doubled over neutral wells]
CC(C)(C)OC(=O)N1CCCN(C(=O)c2ccc(Cl)cc2)CC1 -21.4% [at 0.135 µM, 100% = signal doubled over neutral wells]
CN1CCN(C(=O)c2cccc(-c3cnc4cnc(-c5ccccc5Oc5ccccc5)cn34)c2)CC1 -43%
N#CN=CN1CC=C(c2ccc(Cl)cc2)CC1 30.6% [at 3.8 µM, 100% = signal doubled over neutral wells]
CC1=NN(C(N)=S)C(=O)C1N=Nc1ccccc1C (stereo not given) -15.4%
Cc1cc(C)n(-c2nc(NCCN(C)C)c3c4c(sc3n2)CCCC4)n1 22.9%
O=C(Cn1[nH]c(=O)c2ccccc2c1=O)OCC(=O)c1ccc(F)cc1 -10.7% [at 0.046 µM, 100% = signal doubled over neutral wells]
CC(=O)Nc1nc(CC(C)C)cc(-c2ccco2)c1C#N -15.6% [at 0.135 µM, 100% = signal doubled over neutral wells]
CCOC(=O)c1sc2ncn(/N=C/c3cccnc3)c(=O)c2c1C -22.4% [at 0.0016 µM, 100% = signal doubled over neutral wells]
Cc1cccc(C)c1NC(=O)NC1CCc2ccccc21 (stereo not given) -27.2%
Cc1noc(C)c1NC(=O)N(C)C[C@H]1Oc2c(NC(=O)C3CCCCC3)cccc2C(=O)N([C@H](C)CO)C[C@@H]1C -26.4% [at 0.015 µM, 100% = signal doubled over neutral wells]
COc1ccc(C(=O)c2cnc[nH]2)cc1OC -12% [at 0.015 µM, 100% = signal doubled over neutral wells]
CCC(c1nnnn1-c1ccc2c(c1)OCCO2)N1CCc2ccccc2C1 (stereo not given) 36.8% [at 1.2 µM, 100% = signal doubled over neutral wells]
COc1ccc(N2CC(NS(=O)(=O)c3cccs3)CC2=O)cc1OC (stereo not given) -12.7% [at 11 µM, 100% = signal doubled over neutral wells]
COc1ccc(C2=NN(C(=O)c3ccco3)C(c3ccco3)C2)cc1OC (stereo not given) 9.84% [at 0.42 µM, 100% = signal doubled over neutral wells]
COc1ccc(-c2nc(CCNC(=O)c3ccco3)cs2)cc1OC 53% [at 0.015 µM, 100% = signal doubled over neutral wells]
COc1ccc2c(c1)[C@@]1(OCCC=C[C@H]1C)C(=O)N2CC1CC1 15.8% [at 11 µM, 100% = signal doubled over neutral wells]
O=C(NNC(=O)c1cc2cc3ccccc3nc2s1)c1cccc(C(F)(F)F)c1 -20.1% [at 0.015 µM, 100% = signal doubled over neutral wells]
